SARS PLpro yeast: blocks SARS-CoV papain-like protease in a yeast assay. AID 485353. 0.19% of 330,000 active. S. cerevisiae expressing SARS-CoV PLpro, growth rescue. Potency, µM (doses to about 32.9 µM), without a hit: top-dose activity, positive = growth rescue, most hits filed as activators; calls by dose curve; note: potency is the fitted concentration of half-maximal effect; 0% is about no effect; nearly all actives have a fitted effect of over 55% in size
CHX counter: counter-screen hit for Shiga toxin inhibitors, cycloheximide; cell reporter, cycloheximide protein synthesis inhibition counterscreen; max response, %; 12% of 300,000 active; AID 2314; in the data active = max response mostly above about 13%, no sharp cut-off; inactive = mostly below about 14%; note: read at 38.3 µM for the half of the compounds with a filed dose; 0% is about no effect
Pf growth 96h: P. falciparum growth inhibition at 96 hours. P. falciparum luciferase reporter growth, 96 h. Potency, µM (series often up to 28.7 µM), for the others: at the highest dose activity change, negative = inhibition, usual class: inhibitors. AID 504834. 6.9% of 320,000 active; note: potency is the fitted concentration of half-maximal effect; % is set by controls: 0 for no effect and ±100 for the full control effect
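Parasite growth measured via integrated firefly luciferase reporter in P. falciparum. Infected erythrocytes at 2% hematocrit, 0.05% parasitemia final were treated 96 hours at 37 C under 5% CO2, and luminescence was read.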
Pf growth 48h: inhibits P. falciparum growth in the first generation, 48 h. 5.9% of 310,000 active. AID 504832. Potency, µM (doses to about 28.7 µM), without a hit: top-dose activity change, negative = inhibition, hits mostly inhibitors. P. falciparum luciferase growth in erythrocytes, 48 h; note: potency is the fitted concentration of half-maximal effect; % is set by controls: 0 for no effect and ±100 for the full control effect
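First compound was added to culture medium, then infected red cells at 0.1% parasitemia and 2% hematocrit (final). After incubation at 37 C under 5% CO2, luciferase detection reagent was dispensed and light output recorded.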
Shiga inhibitor: Shiga toxin inhibition; Vero cells, Shiga toxin protein synthesis inhibition reporter; inhibition, % at 38.7 µM; 9.2% of 290,000 active; AID 2315; in the data active = inhibition mostly above about 28%, no sharp cut-off; inactive = mostly below about 43%; note: 0% is about no effect
AMA1-RON2 inh: disrupts binding of P. falciparum AMA1 to RON2; AID 720542; AlphaScreen AMA1-biotinylated RON2 peptide binding; Potency, µM (doses to about 58.2 µM), for inactives: at the highest dose activity change, negative = inhibition, actives largely listed as inhibitors; 0.2% of 360,000 active;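 note: potency is the fitted concentration of half-maximal effect; 0% = vehicle wells and -100% = peptide control; nearly all actives have a fitted effect of over 45% in size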
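AMA1 (3D7) with his tag at 25 nM final met compounds first, then biotinylated RON2 peptide at 25 nM; detection used donor plus acceptor beads, 10 µg/mL apiece, read by AlphaScreen after 30 min at room temperature.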
The depositor's hits bear a star; i = inactive; ? = inconclusive; . = no result shown; [ ] = dose if it differs, or a comment. A selection: hits, their analogues and other compounds. The true share with any hit is near 19%. Unless noted, calls come from the whole dose curve; as a rule, active = well fitted curve in the direction sought with a large enough effect; inconclusive = small, poorly fitted or top-dose-only effect, or another doubt; inactive = no such curve, though single readings can be large; an effect the other way counts as inactive or inconclusive.

SMILES	SARS PLpro yeast	CHX counter	Pf growth 96h	Pf growth 48h	Shiga inhibitor	AMA1-RON2 inh
O=c1[nH]c(=S)[nH]c2c1C(c1ccc(Br)cc1)c1c([nH]c(=S)[nH]c1=O)O2	2%	0	6%	30%	-6	35µM*
COc1ccc(Nc2nc(-c3cc4cccc(OC)c4oc3=O)cs2)cc1	9%	21*	-14%	-23%	30	0%
Cc1nn(-c2ccc(F)cc2)c2c1cc(C#N)c1nc3ccccc3n12	0%	3	7%	-9%	13	3%
O=c1[nH]c(CN2CCN(c3ccc(O)cc3)CC2)nc2scc(-c3ccc(Cl)cc3)c12	-4%	-3	?	3.7µM*	-12	16%
CCOc1ccc(C(=O)CC(C(=O)O)N2CCCCC2)cc1 (stereo not drawn)	4%	.	?	-26%	.	-2%
COC(=O)c1ccc(CN2C(=O)C(C)N(C(=O)c3c(F)cccc3F)c3ccccc32)cc1 (stereo not drawn)	-3%	-4	?	?	24	-8%
COCCNC(=O)C1(C)C=CC2(CCCCC2)N1C(=O)c1ccccc1 (stereo not drawn)	-13%	-2	-17%	4%	-11	4%
CCc1nnc(NS(=O)(=O)c2ccc(NCc3cc(Br)ccc3O)cc2)s1	4%	1	38%	5%	-6	7%
CCCCNC(=O)C1(C)CCCCN1C(=O)c1c(F)ccc(C)c1F (stereo not drawn)	.	.	.	.	.	7%
COc1cccc2cc(/C(C)=N/Nc3nc(-c4cc(C)ccc4C)cs3)c(=O)oc12	?	1	0%	?	-1	102%
COc1ccc(/C=C/C(=O)Nc2cc(=O)n(C)c(=O)n2C)cc1	-33%	31*	0%	42%	21	0%[11.6 µM]
Cc1ccc(S(=O)(=O)CC(=O)N2CCOCC2)cc1	0%	11	26%	0%	4	10%
CC(C)(C#N)NC(=O)C1CCCN1S(=O)(=O)c1ccc2ccccc2c1 (stereo not drawn)	3%	-3	41%	-9%	-6	-1%
Cc1cc(S(=O)(=O)Nc2ccc(C(=O)NCCN3CCOCC3)cc2)ccc1F	.	.	.	.	.	10%
O=C(COC(=O)COc1ccccc1)Nc1ccc2c(c1)OCCO2	-7%	.	.	.	.	-3%
O=C(Oc1ccc(Oc2ccccc2)cc1)N1CCC(O)CC1	-2%	52*	44%	29%	60*	15%
O=C(CCC(=O)N1CCN(c2ccc(F)cc2)CC1)c1ccccc1	4%	33*	21%	10%	15	-7%
O=C(NCCCN1CCCCC1)c1ccc2c(c1)NC(=O)c1ccccc1S2	4%	-2	?	?	-8	-10%
COC(=O)c1sccc1NC(=O)NC1CCCCC1	-6%	47*	-7%	74%	31	-2%
CSc1cccc(NC(=S)Nc2cc(C)ccc2C)c1	0%	7	?	85%	6	37%
O=C(N/N=C/c1cc2ccccc2nc1Cl)[C@H]1C[C@@H]1c1ccccc1	4%	-2	1.7µM*	2.6µM*	-16	-7%[2.32 µM]
O=C(CCS(=O)(=O)c1ccc(F)cc1)N1CCN(c2ccccc2)CC1	9%	.	150%	107%	.	8%
COC(=O)[C@H](CC(C)C)NC(=O)Cn1cnc2c(NCc3ccccc3)ncnc21	-1%	.	.	.	.	-2%
CCn1c(SCC(=O)Nc2oc(C)c3c(C)n[nH]c(=O)c23)nnc1-c1ccco1	.	.	.	.	.	33%
CN(C)C(=O)CN1CCN(Cc2nc(CC3CC3)no2)CC1	3%	-2	19%	7%	6	6%
SMILES	SARS PLpro yeast	CHX counter	Pf growth 96h	Pf growth 48h	Shiga inhibitor	AMA1-RON2 inh
Cc1ccc(/C=C/C(=O)C2C(=O)c3ccccc3C2=O)cc1	-21%	11	?	1.7µM*	3	7%
O=C(c1cccc(COc2cccc3ccccc23)c1)N1CCCC1	3%	40*	142%	47%	47*	-8%
O=C(Nc1nnc(-c2cccs2)s1)c1cccc(F)c1	-1%	19*	-9%	173%	59*	33%
COc1ccccc1CNC(=O)CCNS(=O)(=O)c1ccc2c(c1)oc(=O)n2C	-4%	-6	?	?	-6	-3%
Cc1cccc2c1CC(C)(C)N=C2C1=C(O)CC(C)(C)CC1=O	-3%	-5	13µM*	?	-8	10%
NS(=O)(=O)c1ccc(CCNC(=O)CNC(=O)C2CCCCC2)cc1	18%	-1	12µM*	10%	-3	7%
CCC1=Nc2cc(C(=O)NCCN3CCCC3)ccc2Sc2ccccc21	6%	-3	2.3µM*	?	-3	-9%
Cc1cc(C)c2c(n1)nn1c(N3CCN(c4ccccn4)CC3)cc(C)nc21	1%	-2	3.3µM*	6%	-16	.
Cc1cc(C)nc(NC(=NCCc2c[nH]c3ccccc23)NC(=O)Nc2cccc([N+](=O)[O-])c2)n1	-12%	5	58%	3.3µM*	-6	6%
Cc1cccc(C)c1NC(=O)C(=O)NCc1ccccn1	-1%	-2	70%	6%	-12	9%
COc1ccc(-c2cc3nc(C4CCN(C(=O)OC(C)(C)C)CC4)c(C(=O)O)cn3n2)cc1	9%	-1	16%	1.3µM*	-3	2%
N=c1nc(N)nc2n1NC(c1ccc(F)cc1)=CS2	-8%	20*	?	10%	47	67%
COc1ccc(N2C(C(C)=O)=NN(c3ccccc3)C2c2cccs2)cc1 (stereo not drawn)	?	-2	12µM*	.	-16	.
NNC(=O)c1cccc(COc2ccccc2Br)c1	-8%	81*	i	383%	100*	59%
O=C1c2ccccc2C(=O)c2c(Nc3ccc(CCO)cc3)ccc(O)c21	0%	9	?	?	-6	8.9µM*
Cc1cc(C(=O)N2CCc3ccccc3C2)no1	-5%	19*	29%	23%	13	-8%
N#Cc1cnc(Nc2ccc(F)cc2)nc1N	-3%	24*	-24%	10%	33	10%
Cc1csc(NC(=O)CCCSc2nc3ccccc3s2)n1	-16%	14	30%	-13%	10	-19%
Cc1ccc(N(CC(=O)N2CCCCCC2)S(C)(=O)=O)c(C)c1	.	.	.	.	.	13%
Cc1cc(C)cc(NC(=S)NC2CC3CCC(C2)N3Cc2ccco2)c1 (stereo not drawn)	0%	-4	2.3µM*	?	-12	-7%
CC(C)C[C@H](NC(=O)c1ccc(NCc2cnc[nH]2)cc1-c1cccc2ccccc12)C(=O)O	.	-7	.	.	-9	.
COc1cc(C(=O)NCc2ccc3c(c2)OCO3)c([N+](=O)[O-])cc1OC	0%	-2	?	3%	-10	-2%
COc1ccc(NC(=O)/C=C/c2c(Cl)nc3ccccn23)cc1	-4%	20*	-19%	1%	-2	-9%
CC[C@@]1(O)C(=O)OCc2c1cc1n(c2=O)Cc2cc3c(CN(C)C)c(O)ccc3nc2-1	.	.	11µM*	8.5µM*	.	?
O=C(NNC(=O)c1ccccc1F)c1ccc2[nH]c(=O)c(=O)[nH]c2c1	-4%	34*	36%	?	41*	-19%
Cc1cccc(C)c1NC(=O)CN(C)C(=O)C1CCN(c2ncnc3sc(C)c(C)c23)CC1	-1%	.	7.4µM*	?	.	-20%
Cc1cc(C)cc(NC(=O)CCNS(=O)(=O)c2ccc3c(c2)oc(=O)n3C)c1	8%	1	?	?	-4	43%
CC1CCCCC1NC(=O)COC(=O)c1ccc2c(c1)NC(=O)CS2 (stereo not drawn)	-1%	.	.	.	.	6%

Source: PubChem BioAssay (National Center for Advancing Translational Sciences (NCATS))
